Screening data (PubChem BioAssay)
FXN GAA850 act: frataxin GAA850 promoter activation | actives 0.56% (n = 360,000) | HEK293 lucGAA850 FXN promoter luciferase reporter, 24 h; percent of 10 µM SAHA response | activation, % at 6 µM | AID 540364;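 active = activation above the average of all compounds screened plus 3 SD, cutoff fixed separately per campaign, cut at about 7.5% in these data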
HSF-1 act: increases HSF-1 driven luciferase reporter signal | NIH3T3-HGL HSF-1 luciferase reporter, MG132, 8 h; 100% = twice DMSO control signal | activation, % at 9 µM | actives 1.7% (n = 300,000) | AID 504408;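 active = mean replicate activation of at least 50% with a set share of replicates each reaching 50%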
HSF1 inhib: HSF1 inhibition | activity change, negative = inhibition, % at 7.5 µM (by protocol) | actives 0.77% (n = 300,000) | NIH3T3-HGL HSE-luciferase, MG132-induced, luminescence 8 h; stronger effect = lower value | AID 2098;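 active = more than half of replicate wells show activity change below -50%, luminescence cut by over half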;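 note: luciferase reports HSF-1 transcriptional activity via heat shock element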
AHR activator: activators of human aryl hydrocarbon receptor | AHR-responsive luciferase reporter cells, luminescence | activation, % at 5 µM | actives 2.5% (n = 320,000); in the data active = activation above about 47%
GAA30 counter: counter-screen for GAA850 frataxin promoter activators: GAA30 promoter activation; activation, % at 6 µM; HEK293 lucGAA30 FXN promoter luciferase, 24 h; DMSO = 0%, 5 µM ipriflavone = 100%; actives 66% (n = 1,900); shares compounds with FXN GAA850 act;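 active = mean activation above the mean of solvent-only control wells plus 3 SD, cut at about 22% in these data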;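 note: counterscreen of GAA850 promoter hits where activity marks nonselective or luminescence artifacts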
FXN GAA850 conf: GAA850 FXN promoter activation confirmation; activation, % at 6 µM; shares compounds with FXN GAA850 act; HEK293 lucGAA850 FXN promoter luciferase reporter, 24 h; 100% = activation by SAHA; actives 86% (n = 1,900);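 active = mean activation above a set limit taken from the primary screen, cut at about 8% in these data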
Numbers stand for hits; n = inactive; x = not tested or not shown. Only some compounds are listed: those with a hit (about 4.6% of all), similar ones and a draw of the others.

SMILES	FXN GAA850 act	HSF-1 act	HSF1 inhib	AHR activator	GAA30 counter	FXN GAA850 conf
CN(C)c1ccc(N=Cc2c(O)n(CCC3=CCCCC3)c(=O)[nH]c2=O)cc1	24.6	n	n	n	n	n
COc1cccc(NC(=O)CN2CC(c3ccccc3)CC2=O)c1 (stereo not given)	n	n	n	n	x	x
O=C(O)CCCc1ccc(N(CCCl)CCCl)cc1	n	n	n	n	x	x
COC(=O)[C@@H]1[C@@H](C(=O)OC)C2(c3ccccc3-c3ccccc32)N(c2ccc(Cl)cc2)N1C#N	13.0	n	-95.8	n	n	n
C=CCNC(=O)c1c(N)n(Cc2ccco2)c2nc3ccccc3nc12	9.6	133.9	n	n	n	8.6
O=C1NC(=O)C(=Cc2ccccc2[N+](=O)[O-])C(=O)N1	n	x	x	x	x	x
CSc1ccccc1C(=O)C1CCCN(Cc2cccc(C)n2)C1 (stereo not given)	n	n	n	n	x	x
O=c1[nH]cnc2nc(-c3ccc(N(CCCl)CCCl)cc3)[nH]c12	9.0	x	x	x	90.8	56.3
O=c1cccc2n1CC1CC2CN(c2nc(N3CCCCC3)nc(N3CCCCC3)n2)C1 (stereo not given)	11.1	58.4	n	n	32.4	12.3
CN(C)C(=S)SSC(=S)N(C)C	27.4	n	n	n	n	n
N#C/C(=C(/O)c1ccc(S(=O)(=O)N(CCCl)CCCl)cc1)c1nc2ccccc2[nH]1	n	n	n	n	x	x
Cc1ccc(C2SCC(=O)Nc3c2c(=O)[nH]n3C2CCOC(C)(C)C2)cc1 (stereo not given)	n	n	n	n	x	x
